The values below come from PubChem BioAssay (EPA / NIEHS).

Several values for one entry are separate records, joined by “and”; a condition that tells them apart may be missing. Equal entries are not always repeated. Activity calls are given as the source filed them. The calls were made as follows: active = hit-call score of the fitted dose curve at least 0.9, where 1 is the maximum; inactive = score below 0.9.

The nature of assay [1]: CCTE_Padilla_ZF_Score.Swim_bladder: CCTE's 144 Hour Post-fertilization zebrafish Assay Score for Swim Bladder Malformation, Padilla Lab (AID 2284408). In a few lines:
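Wild-type zebrafish embryos, one per well in 10% Hanks', dosed at 6–8 hpf, sealed, reared at 26C and rinsed at 5 dpf. Blinded assessors scored uninflated swim bladder by stereomicroscopy at 6 dpf, relative to DMSO.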

Assay [2] is described as follows: CCTE_Padilla_ZF_Score.Position: CCTE's 144 Hour Post-fertilization zebrafish Assay Score for Position, Padilla Lab (AID 2284409). In short, it runs like this:
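Wild-type zebrafish embryos (with chorions) exposed singly from 6–8 hpf in sealed wells of Hanks' solution at 26C, rinsed at 5 dpf. At 6 dpf, blinded assessors scored abnormal water-column position by brightfield stereomicroscopy, relative to DMSO.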

Assay [3] can be described thus: CCTE_Padilla_ZF_Score.Living: CCTE's 144 Hour Post-fertilization zebrafish Assay Score for Viability, Padilla Lab (AID 2284410).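 Also: larval death at 6 dpf judged by absent heartbeat or coagulation.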 In short, it runs like this:
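Wild-type zebrafish embryos were exposed singly from 6–8 hpf in sealed wells of Hanks' solution at 26C, then rinsed at 5 dpf. At 6 dpf, blinded assessors scored mortality (no heartbeat or coagulation) by stereomicroscopy, fitted against DMSO.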

Assay [4] in a line: CCTE_Padilla_ZF_Score.General: CCTE's 144 Hour Post-fertilization zebrafish Assay Score for General Malformation, Padilla Lab (AID 2284411). In short, it runs like this: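 Wild-type zebrafish embryos were plated singly at 6-8 hpf in 10% Hanks' and exposed in sealed wells at 26C until rinsed on 5 dpf. At 6 dpf two blinded assessors scored mortality, hatching and malformations by stereomicroscopy; gain-of-signal versus DMSO.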

Assay [5] can be described thus: CCTE_Padilla_ZF_Score.Tail: CCTE's 144 Hour Post-fertilization zebrafish Assay Score for Tail Malformation, Padilla Lab (AID 2284414). In short, it runs like this:
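Wild-type zebrafish embryos, one per well in 200 uL 10% Hanks', dosed at 6-8 hpf, sealed, and kept at 26 C on a 14:10 h light cycle. Chemical was rinsed out at 5 dpf. Blinded brightfield scoring of tail defects followed at 6 dpf.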

Assay [6] is described as follows: CCTE_Padilla_ZF_Score.Blood_pooling: CCTE's 144 Hour Post-fertilization zebrafish Assay Score for Blood Pooling, Padilla Lab (AID 2284415). In short, it runs like this:
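Wild-type outbred zebrafish embryos, one per well in 10% Hanks', exposed from 6–8 hpf in sealed plates at 26C on 14:10 h light:dark, rinsed at 5 dpf. Blinded stereomicroscope scoring of blood pooling at 6 dpf; gain-of-signal versus DMSO.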

The nature of assay [7]: CCTE_Padilla_ZF_Score.Any: CCTE's 144 Hour Post-fertilization zebrafish Assay Score for Any Mortality or Malformation, Padilla Lab (AID 2284416). In a few lines:
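Wild-type zebrafish embryos with chorions, one per well in 10% Hanks' from 6–8 hpf, dosed in sealed plates at 26 C, 14:10 h light:dark; rinsed at 5 dpf; blinded scoring at 6 dpf for death or malformation, versus DMSO.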

Another assay concerns TTR (gene 7276). Kind of assay: CCTE_GLTED_hTTR_0.125uM: CCTE's human Transthyretin (hTTR) Inhibition Assay, with 0.125uM TTR, Great Lakes Toxicology and Ecology Division (GLTED) Lab (AID 2284431).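 Also: hits lower the fluorescence signal relative to DMSO baseline.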 In short, it runs like this: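 Activity is defined as decreased ANSA fluorescence (ex 380, em 475) from human transthyretin, 0.125uM, following 2-hour chemical exposure in a cell-free setup, with DMSO as baseline.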

Regarding `O=C(O)CCC(F)(C(F)(F)F)C(F)(F)F`, the result in assay [1], in assay [2], in assay [3], in assay [4], in assay [5] and in assay [6] was inactive. Also, the compound was called inactive in assay [7].

Regarding `Nc1ncc([N+](=O)[O-])s1`, the compound was classed as inactive in assay [4].

As to `O=[N+]([O-])c1ccc(O)c([N+](=O)[O-])c1`, the AC50 in the assay with TTR (gene 7276) was 0.155 µM (active).

`COP(=S)(OC)Oc1ccc(Sc2ccc(OP(=S)(OC)OC)cc2)cc1`: the AC50 in the assay with TTR (gene 7276) was 0.537 µM (active).

In the case of `O=C(O)C(F)(F)C(F)(F)C(F)(F)C(F)(F)C(F)(F)C(F)(F)C(F)(F)C(F)(F)C(F)(F)C(F)(F)F`, the AC50 in assay [1] is 2410 nM (active); in assay [3] it was 50700 nM (active); in assay [4], 2510 nM (active); in assay [7] it was 3350 nM (active); with TTR (gene 7276), 0.783 µM (active). For the same compound, the result in assay [2], in assay [5] and in assay [6] was inactive.

With `O=C(O)C(F)(F)C(F)(F)C(F)(F)C(F)(F)C(F)(F)C(F)(F)F`, the call in assay [1], in assay [2], in assay [3], in assay [4], in assay [5] and in assay [6] was inactive. For the same compound, the AC50 in assay [7] is 98900 nM (active); with TTR (gene 7276), 0.236 µM (active).

Take `CC(C)(C)CC(C)(C)c1ccc(O)cc1`: the AC50 in the assay with TTR (gene 7276) is 13.1 µM (active).

As for `Oc1ccc(-c2ccccc2)cc1`, the AC50 with TTR (gene 7276) was 2.83 µM (active).

`CCOP(=S)(OCC)Oc1ccc(S(C)=O)cc1` (stereo not given): the outcome in assay [4] was inactive.

`COP(=O)(OC)O/C(=C\Cl)c1cc(Cl)c(Cl)cc1Cl`: the AC50 in the assay on TTR (gene 7276) was 1.18 µM (active).

Take `CCOP(=S)(OCC)SCSP(=S)(OCC)OCC`: the AC50 in the assay on TTR (gene 7276) is 1.57 µM (active).

For the compound `BrCCBr`, the compound was classed as inactive in assay [4].

Consider `CCOP(=S)(OCC)SCCS(=O)(=O)CC`, for which the outcome in assay [4] was inactive.

`ClC(Cl)=C(Cl)C(Cl)=C(Cl)Cl`: the AC50 in the assay with TTR (gene 7276) is 9.92 µM (active).

`CCC(C)(C)c1ccc(O)c(C(C)(C)CC)c1`: the AC50 in the assay with TTR (gene 7276) is 3.18 µM (active).

For the compound `NC(=S)Nc1ccccc1`, the compound was classed as inactive in assay [4].

For `CCOP(=S)(OCC)Oc1nc(Cl)c(Cl)cc1Cl`, the AC50 in the assay on TTR (gene 7276) was 0.376 µM (active).

Take `CC(C)(c1ccccc1)c1ccc(O)c(C(C)(C)c2ccccc2)c1`: the AC50 with TTR (gene 7276) is 0.241 µM (active).

For `O=C1C(Cl)=C(Cl)C(=O)c2ccccc21`, the AC50 in the assay with TTR (gene 7276) was 3.67 µM (active).

With `CC(C)CCCCCCOC(=O)c1ccccc1C(=O)OCCCCCCC(C)C`, the result in assay [4] was inactive.

As for `COc1cc(-c2ccc(N)c(OC)c2)ccc1N`, the AC50 in the assay with TTR (gene 7276) was 104 nM (active) and 2.64 µM (active).

On to `Nc1cccc2ccccc12`, for which the compound was classed as inactive in assay [4].

Take `CCCCCCCCc1ccc(O)cc1`: the AC50 in the assay on TTR (gene 7276) is 1.2 µM (active).

`COc1cc(OC)nc(NC(=O)NS(=O)(=O)c2ncccc2C(=O)N(C)C)n1`: the compound was classed as inactive in assay [4].

Turning to `CC(=O)C(Cl)C(=O)N(C)C` (stereo not given), in assay [4], the compound was classed as inactive.
